Results on 21 molecules are retold here after PubChem BioAssay (Tox21).

Several values for one entry are separate records, joined by “and”; a condition that tells them apart may be missing. Equal values may be shown once. Records with an inconclusive call do not appear. More than one record can exist for a structure, and the calls need not agree. Activity calls are given as the source filed them. Unless noted, calls follow the shape of the dose curve; as a rule, active = well fitted curve in the direction sought with a large enough effect in the repeat runs; inconclusive = weak or mixed curves; inactive = no such curve, though single readings can be large; an effect the other way counts as inactive or inconclusive.

The nature of assay [1]: qHTS assay for small molecule agonists of the p53 signaling pathway (AID 651631; calls by dose curve; also: nearly all actives have a fitted effect of over 15% in size; also: potency is read from the fitted curve at half-maximal effect). The procedure, abridged: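 Quantitative high-throughput format: 4,000 p53RE-bla HCT-116 cells/well, 5 h pre-incubation, 16 h compound exposure at 37 °C, 2 h room-temperature substrate step, fluorescence intensity measured.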
A general note: Quantitative high-throughput screening tests each substance at several concentrations.

Assay [2] in a line: qHTS assay for small molecules that induce genotoxicity in human embryonic kidney cells expressing luciferase-tagged ATAD5 (AID 651632). Also: nearly all actives have a fitted effect of over 15% in size. Also: potency is read from the fitted curve at half-maximal effect. The procedure, abridged:
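ATAD5-luc HEK293T, 2,000 cells/well; cpd or DMSO pin-transferred; 16 hr, 37C/5% CO2; Amplite 30 min RT; luminescence.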

Assay [3] can be described thus: qHTS assay for small molecule agonists of the p53 signaling pathway - cell viability (AID 651633; calls by dose curve; also: nearly all actives have a fitted effect of over 30% in size; also: potency is read from the fitted curve at half-maximal effect). An outline of the steps: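 p53RE-bla cells, seeded at 4,000 per well and rested 5 h at 37 C/5% CO2, received compounds in DMSO for 16 h at 37 C. CellTiter-Glo was then added, and luminescence was read after 30 min at room temperature to gauge cytotoxicity.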
Assay [4] can be described thus: qHTS assay for small molecule disruptors of the mitochondrial membrane potential - cell viability (AID 720634; calls by dose curve; also: nearly all actives have a fitted effect of over 20% in size; also: potency is read from the fitted curve at half-maximal effect). The procedure, abridged:
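Cells: HepG2, 2,000/well, attached overnight. Compound 1 hr, 37 C/5% CO2. +m-MPI dye, +CellTiter-Glo 30 min RT. Readout: luminescence (ATP).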

Assay [5] in a line: qHTS assay for small molecule disruptors of the mitochondrial membrane potential (AID 720635). Also: potency is read from the fitted curve at half-maximal effect. An outline of the steps:
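HepG2 cells (2,000/well) attached overnight at 37C, then took compound for 1 hr at 37C, 5% CO2. Mito-MPS dye was added for 30 min; fluorescence was read at 490/535 nm (monomers) and 540/590 nm (aggregates).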

Assay [6] can be described thus: qHTS assay to test for compound auto fluorescence at 590 nm (red) in HepG2 cells (AID 720674). The procedure, abridged:
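Intrinsic compound fluorescence in the red window (Ex/Em 540/590 nm) is measured in attached HepG2 cells exposed for 1 hr, DMSO vehicle as baseline, benchmarked to Rose Bengal sodium.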

Assay [7] can be described thus: qHTS assay to test for compound auto fluorescence at 535 nm (green) in HepG2 cells (AID 720675).
A short description of assay [8]: qHTS assay to test for compound auto fluorescence at 460 nm (blue) in HEK293 cells (AID 720678). Also: potency is read from the fitted curve at half-maximal effect. An outline of the steps: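 Blue-channel (Ex/Em 405/460 nm) intensity measured in HEK293 cultures after overnight compound exposure at 37C; signal expressed relative to triamterene. Cells plated 2,000 per well in 10% dialyzed FBS medium and allowed 4-5 hr to attach.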

A short description of assay [9]: qHTS assay to test for compound auto fluorescence at 590 nm (red) in HEK293 cells (AID 720679). The procedure, abridged: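 Red-channel autofluorescence (Ex/Em 540/590 nm; Rose Bengal sodium reference) was measured after overnight 37C, 5% CO2 exposure of attached HEK293 cells, 2,000 per well in medium with 10% dialyzed FBS.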
Assay [10] can be described thus: qHTS assay for small molecules that induce genotoxicity in human embryonic kidney cells expressing luciferase-tagged ATAD5 - cell viability (AID 651634; calls by dose curve; also: nearly all actives have a fitted effect of over 25% in size; also: potency is read from the fitted curve at half-maximal effect). The procedure, abridged:
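Fluorescence from CellTiter-Fluor, reporting protease activity within live cells, served as the viability read-out. HEK293T cells carrying luciferase-tagged ATAD5 had been treated with compound for 15.5 hr at 37C.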
% is scaled to controls: 0 for no effect and ±100 for the full control effect; tags tell the direction and shape of the fitted curve or compound fluorescence and quenching.

For `O=C(OC[C@H]1O[C@@H](OC(=O)c2cc(O)c(O)c(OC(=O)c3cc(O)c(O)c(O)c3)c2)[C@H](OC(=O)c2cc(O)c(O)c(OC(=O)c3cc(O)c(O)c(O)c3)c2)[C@@H](OC(=O)c2cc(O)c(O)c(OC(=O)c3cc(O)c(O)c(O)c3)c2)[C@@H]1OC(=O)c1cc(O)c(O)c(OC(=O)c2cc(O)c(O)c(O)c2)c1)c1cc(O)c(O)c(OC(=O)c2cc(O)c(O)c(O)c2)c1`, the Potency in assay [1] was 2.66 µM (active) and 10.4 µM (active); in assay [3], 5.96 µM (active) and inactive; in assay [4] it was 10.6 µM (active) and inactive; in [5], 2.37 µM (active). In addition, the Potency entry in assay [2], in assay [6], in assay [7], in assay [8] and in assay [9] was “inactive” in each case.

Consider `CC[C@H](c1ccc(O)cc1)[C@@H](CC)c1ccc(O)cc1`, for which the Potency in assay [1] is 5.07 µM (active) and 13.7 µM (active); in assay [3], “inactive and 54.5 µM (active)”; in assay [5] it was 8.04 µM (active) and 9.69 µM (active). The Potency entry in assay [2], in assay [6], in [7], in assay [8] and in assay [9] was “inactive” throughout.

With `O=C(NOCC1CC1)c1ccc(F)c(F)c1Nc1ccc(I)cc1Cl`, the Potency is 11.9 µM (active) in assay [1], 23.7 µM (active) in [3] and 8.41 µM (active) in [5]. In addition, the Potency result in [2], in assay [10], in [6], in assay [7], in [8] and in assay [9] was “inactive” in each case.

Regarding `COc1c(C)c2c(c(O)c1C/C=C(\C)CCC(=O)O)C(=O)OC2`, the Potency in assay [1] is 0.0717 µM (active); in assay [10], 0.202 µM (active). Also, the Potency entry in assay [2] and in assay [4] was “inactive” each time. In addition, the fluorescence, relative to Rose Bengal in assay [6] is 0.0782% [at 18.6 µM] (inactive). Besides, in assay [7], the fluorescence, % of fluorescein control was 0.0327% [at 18.6 µM] (inactive). For the same molecule, the fluorescence, % of triamterene in assay [8] was -0.0265% [at 18.6 µM] (inactive). Also, the fluorescence, % of fluorescent control in [9] was 0.167% [at 18.6 µM] (inactive).

Take `CCN(CC)CCCC(C)Nc1c2ccc(Cl)cc2nc2ccc(OC)cc12` (stereo not given): the Potency in assay [1] is 5.96 µM (active); in [2], 29.8 µM (active); in assay [8] it was 11.2 µM [fluorescent] (active). Further, the Potency entry in assay [10], in assay [6], in assay [7] and in [9] was “inactive” throughout.

Consider `C=CC(=O)OCC(CO)(COCC(COC(=O)C=C)(COC(=O)C=C)COC(=O)C=C)COC(=O)C=C`, for which the Potency was 67.8 µM (active) in assay [1], 2.4 µM (active) in assay [2], 2.7 µM (active) in assay [3] and 7.6 µM (active) in [10]. Besides, the Potency result in assay [6], in assay [7], in [8] and in [9] was “inactive” in each case.

For the molecule `N/C(=N\N=C\c1ccc(Cl)cc1)N/N=C/c1ccc(Cl)cc1`, the Potency in assay [1] and in [3] was 26.6 µM (active) each time. Moreover, the Potency entry in assay [2], in [4], in [6], in assay [7], in assay [8] and in assay [9] was “inactive” throughout.

On to `O=c1cc(-c2ccc(O)cc2)oc2cc(O)cc(O)c12`, for which the Potency in assay [1] was 15.6 µM (active) and 43.3 µM (active); in assay [2] it was 5.52 µM (active) and 4.86 µM (active); in [3], “inactive and 54.5 µM (active)”; in [4] it was 4.92 µM (active); in assay [5] it was 1.75 µM (active) and 1.37 µM (active). The Potency result in assay [6], in assay [7], in [8] and in assay [9] was “inactive” throughout.

On to `C=C(C)C(=O)OCC(O)COc1ccc(C(C)(C)c2ccc(OCC(O)COC(=O)C(=C)C)cc2)cc1` (stereo not given), for which the Potency in [1] was 68.6 µM (active); in [3], 54.5 µM (active); in [10], 21.7 µM (active). For the same molecule, the Potency entry in assay [2], in assay [6], in [7], in [8] and in assay [9] was “inactive” throughout.

As to `O=C(O)c1cc(O)c2c(c1)C(=O)c1cccc(O)c1C2=O`, the Potency in assay [1] was 19.9 µM (active); in assay [5], 2.51 µM (active). Besides, the Potency entry in assay [2], in [3], in assay [4], in assay [6], in assay [7] and in [8] was “inactive” in each case. For the same molecule, the Potency entry in assay [9] is “inactive”.

For `CCCCCOC(=O)CCCC`, the Potency entry in assay [1], in [2], in assay [3], in assay [4], in [5] and in assay [6] was “inactive” throughout. The Potency entry in assay [7], in assay [8] and in [9] was “inactive” each time.

`CC(=O)N1CCN(c2ccc(OC[C@H]3CO[C@](Cn4ccnc4)(c4ccc(Cl)cc4Cl)O3)cc2)CC1`: the Potency entry in assay [1], in assay [2], in assay [4], in [6], in assay [7] and in [8] was “inactive” throughout. Also, the Potency entry in assay [9] is “inactive”. The Potency entry in assay [3] is “inactive and 61.1 µM (active)”.

Consider `O=C(Nc1cccc(C(F)(F)F)c1)c1cc(Br)cc(Br)c1O`, for which the Potency in [1] was 5.31 µM (active) and 1.72 µM (active); in assay [3] it was 473 nM (active) and 686 nM (active); in assay [10] it was 13.3 µM (active); in [5], 335 nM (active) and 109 nM (active). For the same molecule, the Potency result in assay [2], in assay [6], in assay [7], in assay [8] and in [9] was “inactive” each time.

`CN(C)c1ccc(C2(c3ccc(N(C)C)cc3)OC(=O)c3cc(N(C)C)ccc32)cc1`: the values for the Potency in assay [1] and in assay [5] were 60.9 µM (active) and 21.6 µM (active), respectively. Further, the Potency entry in [2], in assay [3], in [10], in assay [6], in assay [7] and in assay [8] was “inactive” in each case. For the same molecule, in assay [9], the Potency entry is “inactive”.

For `Oc1ccc(Cl)cc1Sc1cc(Cl)ccc1O`, the Potency in assay [1] is 29.8 µM (active); in assay [3] it was 26.6 µM (active) and 54.4 µM (active); in [4], 9.44 µM (active) and 13.7 µM (active); in assay [5] it was 2.11 µM (active) and 1.53 µM (active). The Potency entry in [2], in assay [6], in assay [7], in assay [8] and in assay [9] was “inactive” each time.

Regarding `COc1cc(/C=C/C(=O)O[C@H]2CC[C@]34C[C@]35CC[C@]3(C)[C@@H]([C@H](C)CCC=C(C)C)CC[C@@]3(C)[C@@H]5CC[C@H]4C2(C)C)ccc1O`, the Potency in assay [1] and in [2] was 7.5 µM (active) in each case. Further, the Potency result in assay [3], in [4], in [6], in assay [7], in assay [8] and in [9] was “inactive” throughout.

As to `NC(=O)NS(=O)(=O)c1ccc(N)cc1`, the Potency result in assay [1], in assay [2], in assay [3], in [4], in assay [6] and in [7] was “inactive” in each case. In addition, the Potency result in assay [8] and in assay [9] was “inactive” each time.

As to `O=C(O)c1ccc(Cl)c(Cl)c1`, the Potency result in [1], in assay [2], in [3], in [4], in assay [6] and in assay [7] was “inactive” each time. Besides, the Potency entry in [8] and in assay [9] was “inactive” throughout.

On to `CCCCCCCCCCCCCCCS(=O)(=O)Oc1ccccc1`, for which the Potency entry in [1], in [2], in assay [3], in assay [6], in [7] and in assay [8] was “inactive” each time. Besides, the Potency entry in assay [9] is “inactive”.

In the case of `CCCCN(CCCC)c1ccc(C(=O)c2ccccc2C(=O)O)c(O)c1`, the Potency result in [2], in [10], in [4], in assay [6], in [7] and in assay [8] was “inactive” in each case. Also, the Potency result in assay [9] was “inactive”. Moreover, the Potency in [3] was 17.4 µM (active).

For `O=C1C=CC(=O)N1c1ccc(Cc2ccc(N3C(=O)C=CC3=O)cc2)cc1`, the Potency was 13.7 µM (active) in assay [1]; 10.9 µM (active) in assay [3]; 15.4 µM (active) in [10]; 7.7 µM (active) in assay [4]; 6.86 µM (active) in assay [5]. Further, the Potency entry in [6], in assay [7], in [8] and in [9] was “inactive” throughout.
